About 83,000 compounds went through this panel and 20% of them were active in at least one assay; those are over-represented in the sample as a whole.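 Method: cells in 96-well plates; compound added at one concentration; 48 h incubation; percent growth measured; values under 10 scored active.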 Activity calls are given as the source filed them.
Each compound was assayed on SN12C renal (assay: NCI-60 one-dose screen, 48 h (100 = growth as untreated, 0 = no growth, -100 = all killed)). Conditions: 10 µM unless noted.

Row | SMILES | growth
1 | COc1ccc(C/C(=C(\C)c2ccc(OCCN3CCCC3)cc2)c2ccc(OCCN3CCCC3)cc2)cc1 | 73.8% (inactive)
2 | CCOC(=O)Oc1c(OC)cc(C(=O)c2ccc(OC)c(O)c2OC)cc1OC | 46% (inactive)
3 | CCCCOc1ccc(/C(C)=N/Nc2cc(C)nc3ccc(Br)cc23)cc1 | 82.5% (inactive)
4 | O=[N+]([O-])c1cc(Br)c2cccc3c2c1CC3 | 101% (inactive)
5 | CC(Oc1ccc(C(=O)O)cc1C(F)(F)F)c1ccc(Oc2ccccc2)cn1 (centres undefined) | 98.3% (inactive)
6 | CCN1CCN(CCNc2nccc(-c3c(-c4cccc(OC)c4)nc4occn34)n2)S1(=O)=O | 95.6% (inactive)
7 | Cn1c2ccccc2c2c3c(c4c5ccccc5n(C)c4c21)C(=O)OC3 | 92.3% (inactive)
8 | COc1cc2c(cc1OC)C(=O)/C(=C/c1cc(C)c(O)c(C)c1)S2 | 50.4% (inactive)
9 | O=C(/C=C/c1ccc(F)cc1)c1ccc(NC(=O)N2CCN(c3cc4c(cc3F)c(=O)c(C(=O)O)cn4C3CC3)CC2)cc1 | 92.6% (inactive)
10 | O=C1c2ccc3c4c(ccc(c24)C(=O)N1CCCNCc1ccccc1Cl)C(=O)N(CCCNCc1ccccc1Cl)C3=O | -87.1% (active)
11 | Cc1cccc(NC(=O)Nc2ccc(-n3cnc4cc(-c5ccc(O)cc5)ccc43)cc2)c1 | 23% (inactive)
12 | c1ccc(-c2cn3c(ccc4ccccc43)n2)cc1 | 60.8% (inactive)
13 | COc1cc2oc(-c3cccc(C(=O)Nc4ccccc4)c3)cc(=O)c2c(O)c1OC | 74.8% (inactive)
14 | Cc1ccc(/C=N/NC(=O)CSc2nc3ccccc3c(=O)n2Cc2ccc(S(N)(=O)=O)cc2)cc1 | 97.3% (inactive)

Source: PubChem BioAssay (NCI)
